Results as given in PubChem BioAssay AID2098 (Broad Institute, 2009).
About 2,300 (0.77%) of roughly 300,000 compounds were called active. Many of the other results were omitted from the sample, so actives are more common in it than they were. A number with no mark means an inactive call.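 How the source made its calls: active means more than half of replicate wells show activity change below -50%, luminescence cut by over half; inconclusive means some wells, but at most half, below -50%; inactive means no replicate well below -50%.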

Assay: blocking HSF1-driven luciferase expression – cell-based, NIH3T3, luminescence, primary screen (AID 2098);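 further: luciferase reports HSF-1 transcriptional activity via heat shock element; 0% = median of DMSO wells and -100% = zero luminescence signal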
Conditions: NIH3T3-HGL HSE-luciferase, MG132-induced, luminescence 8 h; stronger effect = lower value; screened at 7.5 µM (by protocol)

In order of falling activity change, negative = inhibition:
1. COc1ccc(/C=N/NC(=O)Nc2ccc3nsnc3c2)c(OC)c1  15.1%
2. O=C(COC(=O)c1ccccc1SCC(=O)N1CCCC1)Nc1ccccc1OC(F)F  7.03%
3. COc1ccc(S(=O)(=O)NCC(c2ccco2)N2CCOCC2)cc1 (configuration not stated)  5.28%
4. O=C(c1ccc(F)c(S(=O)(=O)N2CCOCC2)c1)N(CCc1ccccc1)Cc1ccccc1  5.02%
5. O=C(Nc1nnc(S(=O)(=O)N2CCOCC2)s1)c1cccc(Br)c1  4.12%
6. O=C(Nc1ccc(C(=O)O)c(O)c1)c1ccccc1  2.77%
7. C[C@@H]1O[C@@H](OC[C@H]2O[C@@H](Oc3c(-c4ccc(O)cc4)oc4cc(O)cc(O)c4c3=O)[C@H](O)[C@@H](O)[C@@H]2O)[C@H](O)[C@H](O)[C@H]1O  2.53%
8. O=C(NCCS(=O)(=O)NCc1ccc(Cl)cc1)c1ccccc1  2.35%
9. Cc1ccc(C)c(N2CCN(C(=O)CCCCn3c(=O)[nH]c4ccccc4c3=O)CC2)c1  1.8%
10. CCC1(c2ccccc2)NC(=O)N(CC(=O)c2ccc3c(c2)OCO3)C1=O (configuration not stated)  1.78%
11. O=C(CCCCCn1c(=S)[nH]c2cc3c(cc2c1=O)OCO3)N1CCN(c2ccc(F)cc2)CC1  0.967%
12. O=C(O)c1ccc2c(c1)C(=O)N(NC(=O)c1ccc(O)cc1)C2=O  0.898%
13. N#CCCN(C(=O)COC(=O)c1ccc(S(=O)(=O)N2CCCCCC2)cc1)c1ccccc1  0.525%
14. O=C(Cn1c(=O)n(Cc2ccco2)c(=O)c2ccccc21)NCC1CCCO1 (configuration not stated)  0.503%
15. COC(=O)C1=C(C)Nc2ncnn2C1c1ccco1 (configuration not stated)  0.145%
16. O=C(NC1CCCCC1)c1ccc(CNc2c(N3CCOCC3)c(=O)c2=O)cc1  -0.199%
17. C=C1CCN([C@@H](Cc2ccccc2)C(=O)N2CCOCC2)S(=O)(=O)c2ccccc21  -0.215%
18. CN1CCN(C(=O)C2C3C=CC(C3)C2C(=O)O)CC1 (configuration not stated)  -0.614%
19. COc1cccc(CN(C)CC(=O)NCc2ccccc2Cl)c1OC  -1.39%
20. COc1cc(C(=O)NN(CCC#N)C2=NS(=O)(=O)c3ccccc32)cc(OC)c1OC  -1.4%
21. Cn1c(=S)sc2ccc3ccccc3c21  -1.53%
22. O=C(COC(=O)Cc1ccccc1F)NNC(=O)c1ccc(Cl)cc1  -1.7%
23. O=C(OCC1OC(Oc2ccc(O)cc2)C(O)C(O)C1O)c1ccccc1 (configuration not stated)  -1.79%
24. Cc1ccccc1N1CC(C(=O)Nc2ccc(S(=O)(=O)N3CCCC3)cc2)CC1=O (configuration not stated)  -1.85%
25. Cc1cccc(C(=O)Nc2nnc(S(=O)(=O)N3CCCCCC3)s2)c1  -1.91%
26. O=C(Nc1cccc2c1CCCC2)c1ccc(F)cc1  -2.27%
27. Cc1ccc(S(=O)(=O)N(NC2=NS(=O)(=O)c3ccccc32)C(=O)c2ccccc2)cc1  -2.65%
28. CCCCn1c(N)c(N(CC(C)C)C(=O)c2cccc(S(=O)(=O)N3CC(C)OC(C)C3)c2)c(=O)[nH]c1=O (configuration not stated)  -2.84%
29. O=C(COc1ccccc1)Nc1ccc(C(=O)N2CCCC2)cc1  -3.01%
30. O=C(NCc1ccccc1)c1ccc(CNc2c(N3CCCC3)c(=O)c2=O)cc1  -3.59%
31. COc1cccc(OC)c1C(=O)Nc1sc2c(c1C(N)=O)CCCC2  -3.68%
32. Cc1nc2ccc(C(=O)N(C)CC3CCCN(CCc4ccc(Cl)cc4)C3)cc2[nH]1 (configuration not stated)  -3.74%
33. Cn1c(=O)c2ccccc2n(CC(=O)Nc2ccc3c(c2)OCCO3)c1=O  -3.8%
34. CCN1CCN(C(=O)/C=C\C(=O)O)CC1  -4.12%
35. Cc1cc(Br)ccc1NC(=O)CN(C)C(=O)CN1C(=O)NC2(CCCC2)C1=O  -4.3%
36. CCOc1ccc(C2=CC(c3ccccc3)n3ncnc3N2)cc1 (configuration not stated)  -4.36%
37. N#CC1=C(N)Oc2[nH]c(=S)[nH]c(=O)c2C12C(=O)Nc1ccccc12 (configuration not stated)  -4.51%
38. COc1ccc(C)cc1NC(=O)CSc1nnc2ccc(-c3ccccn3)nn12  -4.51%
39. COc1ccc(/C=N/NC(=O)CNC(=O)c2ccc(S(=O)(=O)N3CCCC3)cc2)c(OC)c1  -4.96%
40. Cc1ccc(C)c(NC(=S)NCC(c2cccnc2)N2CCOCC2)c1 (configuration not stated)  -6.11%
41. CCCCN1C(N)=NC[C@@H]1CC1CCCCC1  -7.88%
42. Cc1ccc(C(CNC(=O)Nc2ccccc2)N2CCN(C)CC2)cc1 (configuration not stated)  -9.11%
43. O=C(COc1ccccc1F)Nc1nc(-c2ccccn2)cs1  -13.1%
44. COc1ccc(Cl)cc1C=CC=Nc1ccc(S(N)(=O)=O)cc1  -18.4%
45. Cn1cccc1C(=O)OCC(=O)c1ccc(Br)s1  -97.9%

With `C/C(=C/C(=O)N1CCN(C)CC1)C(=O)O` the activity change, negative = inhibition was -83.7% (active).
With `COc1cccc(CN(C)CC2CCCN(CCc3ccc(Cl)cc3)C2)c1OC` (configuration not stated) the activity change, negative = inhibition was -81.7% (active).
For `COc1ccc(NC(=O)Cn2c(=O)n(Cc3ccco3)c(=O)c3ccccc32)cc1`, the activity change, negative = inhibition was -89% (active).
For `Brc1ccc(C2=CC(c3ccco3)n3ncnc3N2)cc1` (configuration not stated), the activity change, negative = inhibition was -56.9% (active).
For `O=C(c1ccc(O)cc1)c1ccc(C(=O)O)c(C(=O)O)c1`, the activity change, negative = inhibition was -68% (active).
For `Cc1ccc(C)c(N2CCN(C(=O)CCCCCn3c(=S)[nH]c4ccc(N5CCOCC5)cc4c3=O)CC2)c1`, the activity change, negative = inhibition was -73.3% (active).
With `N#CC1=C(N)Oc2n[nH]c(CSc3ccccc3)c2C12C(=O)Nc1ccccc12` (configuration not stated) the activity change, negative = inhibition was -57.8% (active).
In the case of `O=C(Nc1nnc(S(=O)(=O)N2CCCCCC2)s1)c1cccc(Br)c1`, the activity change, negative = inhibition is reported as -56% (active).
For `Cc1ccc(NC(=O)NCC(c2cccnc2)N2CCOCC2)cc1` (configuration not stated), the activity change, negative = inhibition was -69.8% (active).
With `CC1CCN(c2c(NCc3ccc(C(=O)NCc4ccccc4)cc3)c(=O)c2=O)CC1` the activity change, negative = inhibition was -69.2% (active).
For `COc1ccc(/C=N/NC(=O)c2ccc3c(c2)OCCO3)c(OC)c1`, the activity change, negative = inhibition was -61% (active).
In the case of `Cc1ccc(C(=O)NN(CCC#N)C2=NS(=O)(=O)c3ccccc32)cc1`, the activity change, negative = inhibition is reported as -53.5% (active).
